In PubChem BioAssay AID2108 (National Center for Advancing Translational Sciences (NCATS), 2009):
Records with an inconclusive call do not appear. Calls of active or inactive are those of the source. Calls come from the whole dose curve; as a rule, active = well fitted curve in the direction sought with a large enough effect; inconclusive = small, poorly fitted or top-dose-only effect, or effect the other way, or another doubt; inactive = no such curve, though single readings can be large or run the other way.

Each compound was assayed against Alpha-galactosidase A (Homo sapiens) (UniProt P06280) (assay: Confirmation of Inhibitors of Human alpha-Galactosidase Using Spleen Homogenate). Settings: alpha-galactosidase enzyme activity; series mostly up to 56.2 µM.
Alpha-galactosidase A (Homo sapiens), sequence (P06280 32-429 limits assumed): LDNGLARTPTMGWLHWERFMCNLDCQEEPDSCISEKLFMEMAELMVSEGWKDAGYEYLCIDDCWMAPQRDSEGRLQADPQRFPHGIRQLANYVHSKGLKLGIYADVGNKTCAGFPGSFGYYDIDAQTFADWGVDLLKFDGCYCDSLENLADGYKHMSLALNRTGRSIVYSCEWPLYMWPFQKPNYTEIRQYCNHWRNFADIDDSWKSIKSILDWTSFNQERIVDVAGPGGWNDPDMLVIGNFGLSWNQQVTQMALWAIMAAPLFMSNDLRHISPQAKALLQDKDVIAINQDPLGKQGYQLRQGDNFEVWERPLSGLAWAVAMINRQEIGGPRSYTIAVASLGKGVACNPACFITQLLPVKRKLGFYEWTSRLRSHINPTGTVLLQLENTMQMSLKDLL
Method in brief: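 Human spleen homogenate (1 ug) with 1 mM 4-methylumbelliferyl-alpha-D-galactopyranoside in citrate-phosphate pH 5.0, 0.01% Tween-20, 37C 40 min; compounds 0.5 nM–58 uM final. Stopped at pH 10, fluorescence Ex 365/Em 440; AC50 from Hill fits.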

outcome, inactive:
CCc1sc(-c2cc3ccc(O)cc3oc2=O)nc1-c1ccccc1, COc1ccc(Cc2nnc(NC(=O)CSc3ccc(Cl)cc3)s2)cc1, O=C(NCC1CCOCC1)c1ccc2nc(Cc3cccc(Cl)c3)oc2c1, OCC(CO)NC1C[C@](O)(CO)[C@@H](O)[C@H](O)[C@H]1O (some centres not stated), O=S(=O)(c1ccc(O)cc1)N1CCOCC1, CC(=O)c1ccc(NC(=O)COc2ccccc2-c2nc(C)no2)cc1, CCOc1c(Br)cc(CNc2ccc(N3CCOCC3)cc2)cc1OC, CN(C)C=Nc1nc2ccccc2nc1N1CCCC1, Cc1cc(NC(=O)C(C)(C)C)cc(-c2nc3ncccc3o2)c1O, CCc1sc(-c2cc3cc(Cl)ccc3oc2=O)nc1-c1ccccc1, CC1=C(C(=O)Nc2ccccc2C)C(c2ccccn2)n2nc(SCc3ccccc3F)nc2N1 (configuration not stated), O=C(O)c1c(-c2ccccc2)c2oc3ccccc3c2[nH]c1=O, Nc1cccc(S(=O)(=O)N2CCOCC2)c1, Cc1ccc(S(=O)(=O)N2CCOCC2)cc1, O=S(=O)(c1ccccc1)N1CCN(S(=O)(=O)c2ccccc2)CC1, Cn1cnc2c(NCc3ccccc3)nc(NCCO)nc21, CN(CCO)S(=O)(=O)c1ccc2c(c1)C(=NNC(N)=O)c1cc(S(=O)(=O)N(C)CCO)ccc1-2
